The list is not random: actives were taken first. Their share in the collection is about 0.79%.
Hsp90 inh – displaces geldanamycin probe from tumor Hsp90. NCI-N417 lysate Hsp90, Cy3B-geldanamycin FP displacement. inhibition, % at 30 µM. 0.35% of 64,000 active. P07900;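 active means inhibition above 50%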
ROCK2 inh – blocks human Rho kinase 2 activity | O75116 | purified ROCK2, Kinase-Glo ATP depletion luminescence | inhibition, % at 6 µM | 0.35% of 60,000 active | AID 604;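 active means inhibition above the screen-wide mean inhibition plus 3 SD, cut at about 18% in these data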
Ec RNAP inh – inhibitors of Escherichia coli RNA polymerase; 0.2% of 62,000 active; P0A8V2; AID 559; E. coli RNA polymerase, fluorescence transcription assay; inhibition, %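 (tested at 10 µM)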; in the data active means inhibition above about 20%
Target sequence (P0A8V2 whole entry, looked up): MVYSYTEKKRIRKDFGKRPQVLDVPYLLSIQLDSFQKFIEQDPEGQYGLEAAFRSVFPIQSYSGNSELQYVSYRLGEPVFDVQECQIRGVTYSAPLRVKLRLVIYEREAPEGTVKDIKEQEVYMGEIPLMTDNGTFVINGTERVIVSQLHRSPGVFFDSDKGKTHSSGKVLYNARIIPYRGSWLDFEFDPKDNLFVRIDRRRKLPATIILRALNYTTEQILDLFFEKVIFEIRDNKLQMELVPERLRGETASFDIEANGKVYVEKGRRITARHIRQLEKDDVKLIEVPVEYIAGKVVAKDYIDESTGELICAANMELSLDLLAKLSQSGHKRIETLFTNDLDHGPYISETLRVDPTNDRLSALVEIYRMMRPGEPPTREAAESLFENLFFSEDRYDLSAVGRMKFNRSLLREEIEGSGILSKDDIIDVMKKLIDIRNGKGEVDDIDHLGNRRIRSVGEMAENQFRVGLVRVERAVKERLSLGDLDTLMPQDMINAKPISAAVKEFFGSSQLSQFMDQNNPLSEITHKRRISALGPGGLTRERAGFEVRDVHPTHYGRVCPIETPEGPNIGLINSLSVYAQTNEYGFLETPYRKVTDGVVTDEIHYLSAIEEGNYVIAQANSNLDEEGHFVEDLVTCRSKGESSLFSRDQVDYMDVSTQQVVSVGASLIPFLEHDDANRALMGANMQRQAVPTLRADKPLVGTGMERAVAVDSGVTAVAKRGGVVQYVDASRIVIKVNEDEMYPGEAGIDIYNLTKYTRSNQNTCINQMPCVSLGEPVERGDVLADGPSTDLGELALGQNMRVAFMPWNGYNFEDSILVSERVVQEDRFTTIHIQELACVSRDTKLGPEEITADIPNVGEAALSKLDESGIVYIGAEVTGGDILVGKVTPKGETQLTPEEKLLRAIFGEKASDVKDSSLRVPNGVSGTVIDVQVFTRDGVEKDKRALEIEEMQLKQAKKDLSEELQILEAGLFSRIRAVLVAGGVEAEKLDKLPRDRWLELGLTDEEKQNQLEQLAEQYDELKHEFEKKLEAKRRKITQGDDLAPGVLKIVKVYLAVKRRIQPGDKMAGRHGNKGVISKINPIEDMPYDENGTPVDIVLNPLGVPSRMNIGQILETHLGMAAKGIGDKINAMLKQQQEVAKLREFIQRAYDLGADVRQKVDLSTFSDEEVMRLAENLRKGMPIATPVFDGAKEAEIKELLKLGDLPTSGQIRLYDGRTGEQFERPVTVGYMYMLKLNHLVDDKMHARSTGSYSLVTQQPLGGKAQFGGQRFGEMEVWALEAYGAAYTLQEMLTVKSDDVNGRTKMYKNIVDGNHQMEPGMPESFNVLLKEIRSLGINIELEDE
WNV protease inh – inhibitors of West Nile virus NS2B-NS3 protease. WNV NS2B-NS3 protease, fluorogenic substrate Ex360/Em465; active compounds read low. z-score (test concentration not listed). 0.18% of 65,000 active. AID 577; in the data active means z-score below about -3
PKA kinase inh – blocks human protein kinase A activity. P17612. PKA Kemptide phosphorylation, Kinase-Glo ATP luminescence. inhibition, % at 6 µM. 0.1% of 65,000 active;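 active means inhibition above the screen-wide mean inhibition plus 3 SD, cut at about 21% in these data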
MMP13 inh – inhibitors of human MMP13; MMP-13 fTHP FRET cleavage, Mca fluorescence; inhibition, % at 4 µM; 0.07% of 65,000 active; AID 570;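 active means inhibition above the mean of compound-free control plate wells plus 3 SD, cut at about 14% in these data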
Hits are given with their value; i = inactive; nt = no result given.

SMILES	Hsp90 inh	ROCK2 inh	Ec RNAP inh	WNV protease inh	PKA kinase inh	MMP13 inh
CCC(=O)N1CCNC(=O)C1CC(=O)Nc1ccc(C)c(Cl)c1 (stereo not drawn)	i	i	i	i	i	i
Cc1ccc(C(N)=S)c(C)c1	i	i	i	i	i	i
COCC(C)OC(=O)C(C#N)c1nc2ccccc2nc1N1CCN(Cc2ccccc2)CC1 (stereo not drawn)	i	i	i	i	i	i
Cn1ncc2c(Nc3ccc4ccccc4c3)ncnc21	i	i	21.1	i	i	i
C=CCNC(=O)Nc1ccc2oc(C)nc2c1	i	i	i	i	i	i
CCCCCCOc1ccc(C(=O)n2cnc(N)n2)cc1	i	i	i	i	i	i
O=C(Nc1nccs1)c1ccc(Cl)c(S(=O)(=O)N2CCOCC2)c1	i	i	i	i	i	i
COc1ccc(CCNC[C@@H](O)c2ccc(O)cc2)cc1OC	i	nt	nt	nt	nt	nt
CCN1C(=O)N(CC)C(O)(c2ccccc2)C1(O)c1ccccc1 (stereo not drawn)	i	34.0	i	i	i	i
Cc1ccc(C(c2nnnn2Cc2cccs2)N2CCN(Cc3ccc4c(c3)OCO4)CC2)cc1 (stereo not drawn)	i	i	i	i	i	i
Cc1cc2c(=O)n(Cc3ccco3)c(SCC(=O)NCc3ccco3)nc2s1	i	i	i	i	i	i
COc1ccc(N2C(=O)CSC23C(=O)N2CCCc4cccc3c42)cc1 (stereo not drawn)	66.7	i	i	i	i	i
NC(=O)NC1CCCc2c1[nH]c1ccc(Cl)cc21 (stereo not drawn)	i	i	i	-3.01	i	i
Cn1ncc2c(NCc3ccccc3)ncnc21	i	i	i	i	i	i
Cc1ccc(NC(=O)C2C3CC4OC(=O)C2C4C3)cc1Cl (stereo not drawn)	i	i	i	-6.43	i	i
O=C(NC1CC1)c1c[nH]c2ccc(S(=O)(=O)Nc3cccc(C(F)(F)F)c3)cc2c1=O	i	i	i	i	i	i
CCCCCCOc1ccc(C(CC(=O)O)C(N)=O)cc1 (stereo not drawn)	i	i	i	i	i	26.5
CCOC(=O)c1oc2cc(O)cc(C)c2c(=O)c1-c1cscn1	i	i	i	i	i	i
CCOc1cccc(/C(O)=C2/C(=O)C(=O)N(CCN3CCOCC3)C2c2cccnc2)c1 (stereo not drawn)	i	nt	i	i	i	i
CCOC(=O)C1CCCN(c2nc3ccccc3nc2C(C#N)C(=O)OCC)C1 (stereo not drawn)	i	i	nt	i	i	13.9
Cc1ccccc1OCC(O)Cn1c(NCCN(C)C)nc2c1c(=O)n(C)c(=O)n2C (stereo not drawn)	92.0	i	i	i	i	i
CCOC(=O)C1CCCN(CC(=O)Nc2c(C(=O)OC)[nH]c3ccc(Cl)cc23)C1 (stereo not drawn)	i	i	i	i	i	i
Cc1cc(C(=O)COc2ccc3ccc(=O)oc3c2)c(C)n1Cc1cccs1	i	i	i	i	i	i
COC1=C(OC)C(=O)c2ccccc2C1=O	93.0	nt	nt	nt	nt	nt
NC(=O)c1sc2nc(N3CCCCC3)c3c(c2c1N)CCCC3	i	42.4	i	i	26.9	i
SMILES	Hsp90 inh	ROCK2 inh	Ec RNAP inh	WNV protease inh	PKA kinase inh	MMP13 inh
CC(CCc1ccc(O)cc1)NCCc1ccc(O)c(O)c1 (stereo not drawn)	60.6	nt	nt	nt	nt	nt
OC(C#CCN1CCOCC1)c1cccs1 (stereo not drawn)	nt	nt	i	i	i	i
COC1(OC)N=C(N)C2(C#N)C(c3ccc(F)cc3)C12C#N (stereo not drawn)	i	i	i	i	i	i
CC(=O)c1ccc(NC(=O)CSc2nnc(Cc3cccn3C)n2-c2ccc(F)cc2)cc1	87.3	i	i	i	i	i
Cc1ccc(S(=O)(=O)N(C)CCCC(=O)N2CCOCC2)cc1	i	i	i	i	i	i
CN1C=CC(=C2C(=O)c3ccccc3C2=O)C=C1	i	i	i	i	i	i
O=C(c1cc2ccccc2oc1=O)N1CCN(c2ccc(N3CCOCC3)nn2)CC1	i	i	i	-4.02	i	i
c1ccc(CCCNc2ncnc3nc[nH]c23)cc1	i	i	i	i	21.5	i
CC(NC(=O)c1cccc(C(F)(F)F)c1)C1CCCO1 (stereo not drawn)	i	i	i	i	i	i
CCc1ccc(-c2nnn(CCC(=O)OC)n2)cc1	102.7	i	i	i	i	i
CCCNc1ncnc2nc[nH]c12	i	i	i	i	i	i
CCS(=O)(=O)N1Cc2ccccc2CC1C(=O)N1CCN(c2cccc(C)c2C)CC1 (stereo not drawn)	i	i	i	-3.14	i	i
Cc1ccc(S(=O)(=O)C(CCC(=O)N2CCOCC2)S(=O)(=O)c2ccc(C)cc2)cc1	87.6	i	i	i	i	i
CCOCCn1c(-c2ccc(OC)cc2)nc2ccccc21	i	i	i	i	i	i
CC(C)c1ccc(-c2nnn(CCC(=O)O)n2)cc1	i	i	nt	i	i	i
Cc1cc(OC(=O)c2ccccc2)n(CCC#N)n1	i	i	i	-11.4	i	i
CCOC(=O)C1CCCN(c2nc3ccccc3nc2C(C#N)C(=O)OC(C)COC)C1 (stereo not drawn)	i	i	21.3	i	i	i
CCOC(=O)C1CCCN(c2nc3ccccc3nc2C(C#N)C(=O)OCCOC)C1 (stereo not drawn)	i	i	i	i	i	i
Cc1cc(O)cc(O)c1-c1onc(C(F)(F)F)c1-c1cscn1	68.6	i	i	i	i	i
CN=C(Nc1cc(C)nn1CCC#N)c1ccccc1	i	i	i	i	i	i
Cc1ccc(NC(=O)CC2SCCNC2=O)cc1Cl (stereo not drawn)	53.7	i	i	i	i	i
CCOC1(OCC)N=C(N)C2(C#N)C(c3ccc(NC(C)=O)cc3)C12C#N (stereo not drawn)	i	26.5	i	i	i	i
COc1cccc(-n2c(Cc3cc(=O)[nH]c(=O)[nH]3)nnc2SCc2cccnc2)c1	i	i	i	i	i	i
